# Screening data from PubChem.
# LASV entry inh = qHTS for Inhibitors of binding or entry into cells for Lassa Virus | Lassa virus pseudotype entry inhibition, cell reporter | 1.2% of 300,000 active | Potency, µM (series often up to 37.9 µM), without a hit: at the highest dose activity change, negative = inhibition, hits mostly inhibitors | AID 540256, 2011; calls by dose curve; tested in HEK293 cells; also: potency is read from the fitted curve at half-maximal effect; nearly all actives have a fitted effect of over 50% in size
# Marburg entry inh = qHTS for inhibitors of binding or entry into cells for Marburg Virus; Potency, µM (highest dose often 37.8 µM), for inactives: top-dose activity change, negative = inhibition, usual class: inhibitors; 1.8% of 300,000 active; Marburg virus pseudotyped entry inhibition, cell reporter; AID 540276, 2011; calls by dose curve; tested in HEK293 cells; also: potency is read from the fitted curve at half-maximal effect
# VACV mCherry inh = qHTS for Stage-Specific Inhibitors of Vaccinia Orthopoxvirus: mCherry Reporter Primary qHTS | Vaccinia virus mCherry reporter infection, fluorescence | Potency, µM (titrated, usually from 36.5 µM), for inactives: at the top dose activity change, negative = inhibition, usual class: inhibitors | 0.63% of 310,000 active | AID 720579, 2013; calls by dose curve; tested in A549 cells; also: potency is read from the fitted curve at half-maximal effect; nearly all actives have a fitted effect of over 35% in size
# FMDV inh = High Throughput Screening for Foot and Mouth Disease Virus Antivirals; FMDV antiviral cell-based qHTS; Potency, µM (titrated, usually from 57.9 µM), for inactives: at the highest dose activity change, negative = inhibition, hits mostly inhibitors; 1.2% of 410,000 active; calls by dose curve; tested in HEK293T cells; also: read-out not given here; potency is read from the fitted curve at half-maximal effect; nearly all actives have a fitted effect of over 45% in size
# Vaccinia Venus = qHTS for Stage-Specific Inhibitors of Vaccinia Orthopoxvirus: Venus Reporter Primary qHTS; AID 720580, 2013; 0.46% of 330,000 active; Potency, µM (titrated, usually from 36.5 µM), for inactives: at the top dose activity change, negative = inhibition, most hits filed as inhibitors; Vaccinia virus Venus reporter expression, fluorescence; calls by dose curve; tested in A549 cells; also: potency is read from the fitted curve at half-maximal effect; nearly all actives have a fitted effect of over 30% in size
# HCMV antiviral = qHTS Assay for inhibitors of the human cytomegalovirus (HCMV) | HFF cells, HCMV-luciferase reporter, 72 h; hits give low values | 4.5% of 410,000 active | activity change, negative = inhibition, % at 57.5 µM; in the data active = activity change below about -60%; inconclusive = no clear call, values can overlap the other calls; inactive = above about -39%
#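 Compounds were evaluated in HFFs infected with an HCMV luciferase reporter virus (MOI 1 PFU/cell). Luciferase in lysates collected 72 h post infection served as the replication measure.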
# An asterisk follows results filed as active; i = inactive; ? = inconclusive; / = no result shown; ! = not confirmed by another sample; [ ] = remark or other dose. Shown are actives, neighbours in structure and some others; about 6.5% of the full set was active somewhere. % is scaled to controls: 0 for no effect and ±100 for the full control effect.
SMILES,LASV entry inh,Marburg entry inh,VACV mCherry inh,FMDV inh,Vaccinia Venus,HCMV antiviral
O=C(c1cc2c(ccc3ccccc32)oc1=O)N1CCCC1,6%,14%,-6%,24%,-6%,-90*
CCOC(=O)Cc1csc(NC(=S)NC(=O)c2cc(OC)c(OC)c(OC)c2)n1,/,/,/,?,/,26
Cc1ncc(COC(=O)C(C)C)c2cc(C(=O)Nc3ccccc3C(F)(F)F)c(=O)oc12,28%[46.1 µM],/,-14%,-17%,-4%,7
COc1ccc(CNC(=O)COc2ccc(C(=O)c3ccc(F)cc3)cc2)cc1,?,-45%,?,0%,-22%,-20
Cc1cccc2c1N(C)C(=O)C2=O,-5%,9%[46.1 µM],11%,3%,2%,-17
COc1ccc(OC)c(CCNC(=O)Cn2nc(C)c3c(C)n(-c4ccc(C)cc4)nc3c2=O)c1,?,?,-30%,?,?,-92*
O=C(CCNC(=O)C1CCN(S(=O)(=O)c2ccccc2)CC1)NCc1ccc(Cl)cc1Cl,/,/,/,?,/,-75*
COc1ccc(Nc2cc(C)nc3ccc(C)cc23)cc1,/,/,-13%,-5%,-8%,-33
O=C(CN1CCN(S(=O)(=O)c2ccccc2)CC1)Nc1ccc([N+](=O)[O-])cc1,-17%,2%,-2%,0%,3%,-69*
CCCNS(=O)(=O)c1ccc2nc(NC(=O)c3ccc(F)cc3)sc2c1,4%[46.1 µM],/,-1%,52%,-18%,-12
COc1ccccc1NS(=O)(=O)c1cccc(C(=O)N/N=C/c2ccc3c(c2)OCCO3)c1,10%,0%,-15%,11%,-14%,-63*
CCC(C)NCCOCCOc1ccc(Cl)c2ccccc12 (centres undefined),?,?,?,0%,28µM*,-11
O=C(Nc1cccc(S(=O)(=O)Nc2ccc(Cl)cc2)c1)c1ccc(Cl)nc1,?,?,/,-25%,/,-95*
O=S(=O)(Nc1ccc(NS(=O)(=O)c2ccccc2)cc1)c1ccccc1,/,/,-2%,24%,-8%,-14
CC1CCN(C(=O)c2cccc(S(=O)(=O)N3CCN(c4ccccc4)CC3)c2)CC1,2%,17%,-10%,-10%,-8%,-21
CC(C)(C)OC(=O)[C@H](CCCCN)NC(=O)c1nc[nH]c1C(=O)N[C@@H](CCCCN)C(=O)OC(C)(C)C,/,/,-12%,-3%,-7%,-13
Cc1ccc(NC(=O)c2cc(S(=O)(=O)N3CCc4ccccc43)cn2C)c(Cl)c1,10%[46.1 µM],/,-18%,-10%,-11%,-61*
CCN(c1ccccc1)S(=O)(=O)c1ccc2[nH]cc(C(=O)NC3CCCCC3)c(=O)c2c1,?,/,-23%,-24%,-9%,-102*
CC(C)Cn1c(N)c(C(=O)COC(=O)c2ccc(Cl)cc2)c(=O)n(C)c1=O,-14%[46.1 µM],-19%[46.1 µM],i,-20%,-9%,?
CSC1=C(C#N)C(=O)NC(c2ccc(Cl)cc2)S1 (centres undefined),-2%,-12%[46.1 µM],-6%[7.34 µM],20µM*,-2%[7.34 µM],-1
COCc1cc(CN2CCN(C)CC2)c(O)c2ncccc12,?,?,/,-9%,/,?
Cc1nc2c(-c3ccc(F)cc3)cnn2c(N)c1-c1ccccc1,/,/,/,16µM*,/,-72*
COC(=O)CC=C[C@@H](C)[C@H](OC)c1ccccc1Br,?,0.6µM*!,/,/,/,/
Cc1ccc(C(=O)c2cc([N+](=O)[O-])ccc2N2CCCCC2)cc1,?,?,?,-23%,?,-85*
CCc1ccc(N/C(N)=N/c2nc(CSc3ccccn3)cc(=O)[nH]2)cc1,?,?,i,?,1%,-85*
SMILES,LASV entry inh,Marburg entry inh,VACV mCherry inh,FMDV inh,Vaccinia Venus,HCMV antiviral
CCN(CC)c1ccc(C(NC(=O)C(C)C)c2ccc3cccnc3c2O)cc1 (centres undefined),/,/,?,-22%,?,-99*
COc1cc(/C=N/NC(=O)CCNC(=O)c2ccccc2Cl)ccc1O,4%,12%,/,3%,/,70
N=c1ccn2c(n1)OC1C(O)C(CO)OC12 (centres undefined),/,/,28µM*,3%,?,-100*
COc1cc(/C=N/NC(=O)CN(CCc2ccccc2)S(=O)(=O)c2ccc(NC(C)=O)cc2)cc(OC)c1OC,18µM*,-10%,i,?,-16%,-31
COc1ccc(CNC(=O)C(=O)NCC(c2ccco2)S(=O)(=O)c2ccc(Cl)cc2)cc1 (centres undefined),-29%[46.1 µM],/,-8%,?,0%,3
COc1ccc(Oc2ncc3nc(-c4cccs4)c(=O)n(C)c3n2)cc1,/,/,/,6%,/,/
CC(C)Cc1ccc(C(C)/C=C2/CCC(CN3CCCCC3)C2=O)cc1 (centres undefined),?,?,-10%,40µM*,-1%,-28
CC(=O)c1c2c(cc3c(N(C)C)cccc13)CC(CO)(CO)C2,/,/,/,/,/,-17
CC1CCCCN1CCNC(=O)c1ccc2c(c1)N(Cc1cccc(Cl)c1)C(=O)c1ccccc1S2=O (centres undefined),?,?,-4%,0%,?,-35
COCCCNC(=O)C[C@H]1C[C@@]2(C(=O)OC)C(=C[C@H](C3CCCC3)O[C@@H]2C)N(Cc2ccccc2)C1=O,/,/,/,/,/,-18
CCOC(=O)c1ccc(N2C(=O)[C@@H](c3ccccc3)[C@H]2c2ccccc2)cc1,/,/,i,-21%,-8%,0
COC(=O)c1sccc1S(=O)(=O)N(CC(=O)NCc1ccc(C)cc1)c1ccc(Cl)cc1,?,/,-13%,-1%,-15%,-5
